# Assay results reported in PubChem BioAssay (EPA / NIEHS).
# Values joined by “and” are separate entries in the source; they are usually repeats but may differ in a detail not shown here. Equal values may be shown once. Inconclusive results are not listed. The source holds several records for some structures; these can differ, active in one and inactive in another. Active and inactive are the calls of the source. How the source made its calls, unless noted: active means hit-call score of the fitted dose curve at least 0.9, where 1 is the maximum; inconclusive means response in the unintended direction; inactive means score below 0.9.
# Legend:
# [1] = target: Estrogen receptor (Homo sapiens) (UniProt P03372); test: CCTE_Deisenroth_AIME_384WELL_LUC_Active: CCTE's 384-well Estrogen Receptor Transactivation Assay with AIME metabolic competence (ERTA luciferase; metabolism positive), Deisenroth Lab (AID 2284030)
# Sequence of Estrogen receptor (Homo sapiens) (P03372 whole entry, looked up): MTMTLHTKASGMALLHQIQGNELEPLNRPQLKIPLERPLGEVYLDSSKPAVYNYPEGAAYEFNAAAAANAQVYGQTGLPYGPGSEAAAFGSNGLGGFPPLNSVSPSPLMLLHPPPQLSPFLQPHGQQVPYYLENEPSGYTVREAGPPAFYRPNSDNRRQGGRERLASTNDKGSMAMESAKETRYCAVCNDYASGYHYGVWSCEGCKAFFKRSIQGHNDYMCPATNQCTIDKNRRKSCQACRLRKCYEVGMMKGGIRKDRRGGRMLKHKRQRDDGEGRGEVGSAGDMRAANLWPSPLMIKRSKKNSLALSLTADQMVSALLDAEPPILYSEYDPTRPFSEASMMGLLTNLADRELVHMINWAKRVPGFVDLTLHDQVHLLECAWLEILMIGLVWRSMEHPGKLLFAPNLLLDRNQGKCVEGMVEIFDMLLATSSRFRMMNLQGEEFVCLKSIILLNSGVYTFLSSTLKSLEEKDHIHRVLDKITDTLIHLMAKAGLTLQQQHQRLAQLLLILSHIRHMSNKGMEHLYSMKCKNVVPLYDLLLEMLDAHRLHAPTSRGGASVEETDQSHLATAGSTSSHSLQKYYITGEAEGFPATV
# Method in brief: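 Chemicals (10-point, 0.002-200 uM) were first incubated 2 hours with alginate-immobilized induced male Sprague Dawley rat liver S9. The conditioned medium was then applied to VM7Luc4E2 cells for 24 hours, with ER luciferase induction read by luminescence relative to 17beta-estradiol.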
# [2] = CCTE_Deisenroth_AIME_384WELL_CTox_Active: Cytotoxicity Assessment (CTOX) in CCTE's 384-well Estrogen Receptor Transactivation Assay with AIME metabolic competence (metabolism positive), Deisenroth Lab (AID 2284037);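 further: chemicals first conditioned 2 h by alginate-bound induced rat liver S9 before cells; activity means signal loss indicating cell death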
# Method in brief: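 Cytotoxicity in VM7Luc4E2 breast cells, 24 hour, measured as protease-substrate fluorescence loss, after 2-hour metabolic conditioning with induced rat hepatic S9 in alginate microspheres. Concentrations 0.002 - 200 uM, 10 points, bidirectional fitting.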
# [3] = target: Estrogen receptor (Homo sapiens) (UniProt P03372); test: CCTE_Deisenroth_AIME_384WELL_LUC_Inactive: CCTE's 384-well Estrogen Receptor Transactivation Assay without AIME metabolic competence (ERTA luciferase; metabolism negative), Deisenroth Lab (AID 2284038);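 further: hits raise estrogen receptor luciferase signal so potencies reflect agonists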
# Method in brief: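 VM7Luc4E2 ER transactivation, luciferase bioluminescence after 24 h, using medium pre-incubated 2 h with S9-free alginate microspheres. Concentrations 0.002–200 uM; gain of signal fitted relative to 17beta-estradiol.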
# [4] = CCTE_Deisenroth_AIME_96WELL_CTox_Active: Cytotoxicity Assessment (CTOX) in CCTE's 96-well Estrogen Receptor Transactivation Assay with AIME metabolic competence (metabolism positive), Deisenroth Lab (AID 2284028)
# Method in brief: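 Cytotoxicity in VM7Luc4E2 breast cells after 24 h exposure to medium from a 2 h metabolic pre-incubation with induced rat hepatic S9 in alginate microspheres; fluorescent live-cell protease readout, 10-point series 0.002–200 uM, n=4.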
# [5] = CCTE_Deisenroth_AIME_96WELL_CTox_Inactive: Cytotoxicity Assessment (CTOX) in CCTE's 96-well Estrogen Receptor Transactivation Assay without AIME metabolic competence (metabolism negative), Deisenroth Lab (AID 2284029)
# Method in brief: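 Metabolism-negative mode: alginate-water lids without rat S9, 2 h pre-incubation of 10-point series (0.002 - 200 uM). Conditioned medium on VM7Luc4E2 cells 24 h; loss of fluorescent live-cell protease signal marks cytotoxicity.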
# [6] = CCTE_Deisenroth_AIME_384WELL_CTox_Inactive: Cytotoxicity Assessment (CTOX) in CCTE's 384-well Estrogen Receptor Transactivation Assay without AIME metabolic competence (metabolism negative), Deisenroth Lab (AID 2284039);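 further: cell viability via live-cell protease substrate cleaved to fluorescent probe; cells exposed 24 h to medium preincubated 2 h with alginate-water beads without S9; loss of fluorescence signal means loss of viability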
# Method in brief: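 VM7Luc4E2 human breast cells received conditioned medium from a 2 h incubation of chemical with alginate-water microspheres (no S9), then were exposed 24 h. Viability was read as protease-substrate cleavage to a fluorescent probe; loss of signal was fitted bidirectionally over 0.002–200 uM.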
# [7] = CCTE_Shafer_MEA_acute_synchrony_index: CCTE's Neural Acute Assay for Synchrony, Shafer Lab (AID 2284027; active means hit-call score of the fitted dose curve at least 0.9, where 1 is the maximum; inactive means score below 0.9;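 further: network synchrony index of spontaneous spiking in primary rat cortical neurons on MEAs; fitted for loss of signal so actives lower synchrony relative to DMSO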)
# Method in brief: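 Plates equilibrated 20 min at 37 C, baseline recorded 40 min, compound (0.03-40 uM) added, then 40 min more recorded. Cells: primary rat cortical neurons, DIV 13 or 15. Per-well synchrony index change analysed in negative direction against DMSO.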
# [8] = CCTE_Shafer_MEA_dev_firing_rate_mean: CCTE's Neural Network Formation Assay for Mean Firing Rate, Shafer Lab (AID 2284031; active means hit-call score of the fitted dose curve at least 0.9, where 1 is the maximum; inactive means score below 0.9;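 on AC50: curve fitted for loss of firing so AC50 reflects decreased mean firing rate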)
# Method in brief: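 Steps: seed rat cortical cells (1.5 x 10^5/well) with laminin on PEI-coated MEA; dose day 0; record DIV 5/7/9/12, full media and compound exchange after DIV 5 and 9 recordings; compute well-mean firing rate AUC.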
# [9] = CCTE_Shafer_MEA_dev_per_burst_spike_percent: CCTE's Neural Network Formation Assay for Percent of Spikes in a Burst, Shafer Lab (AID 2284032; active means hit-call score of the fitted dose curve at least 0.9, where 1 is the maximum; inactive means score below 0.9;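 on AC50: fitted as a decrease in burst spike percentage below DMSO baseline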)
# Method in brief: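 Value is trapezoidal AUC over recordings on days 5, 7, 9 and 12 of the well-mean fraction of spikes falling in single-electrode bursts; rat cortical cultures exposed continuously from plating, treatment renewed DIV 5 and 9, fitted downward against DMSO.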
# [10] = CCTE_Shafer_MEA_dev_active_electrodes_number: CCTE's Neural Network Formation Assay for Number of Active Electrodes, Shafer Lab (AID 2284040);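 on AC50: potency for loss of active electrodes versus DMSO so lower counts are hits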
# Method in brief: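 Counts electrodes per well firing at least 5 spikes/min, recorded on days 5, 7, 9 and 12 in rat cortical cultures dosed continuously from plating (treatment refreshed DIV 5, 9). Value is the area under the curve over recordings, fitted downward relative to DMSO.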
structure (smiles),measurement,setting,value
CC(=O)Oc1c(C)c(C)c2c(c1C)CC[C@@](C)(CCC[C@H](C)CCC[C@H](C)CCCC(C)C)O2,outcome,[1],inactive
same,outcome,[2],inactive
same,outcome,[3],inactive
O=C(OCc1ccccc1)c1ccccc1O,outcome,[1],inactive
same,outcome,[2],inactive
same,AC50,[3],46.4 µM (active)
C#C[C@]1(O)CC[C@H]2[C@@H]3CCc4cc(O)ccc4[C@H]3CC[C@@]21C,AC50,[4],135 µM (active)
same,AC50,[5],116 µM (active)
same,AC50,[2],77.6 µM (active)
same,AC50,[6],93.7 µM (active)
CC(C)CCCC(C)(C)O,outcome,[7],inactive
CC(=O)c1ccc(C)cc1,outcome,[7],inactive
CC/C(=C(\c1ccccc1)c1ccc(OCCN(C)C)cc1)c1ccccc1,AC50,[7],14.8 µM (active)
same,outcome,[7],inactive
same,AC50,[4],7.84 µM (active)
same,AC50,[5],74.1 µM (active)
same,AC50,[8],0.0329 µM (active)
same,AC50,[9],1.98 µM (active)
same,AC50,[10],329 nM (active)
CC(C)(CO)CO,outcome,[7],inactive
CCCCN(CCO)CCO,outcome,[7],inactive
O=C(c1ccc(OCCN2CCCCC2)cc1)c1c(-c2ccc(O)cc2)sc2cc(O)ccc12,AC50,[7],36.8 µM (active)
CCn1cc(C(=O)O)c(=O)c2ccc(C)nc21,outcome,[7],inactive
N[C@@H](CCC(=O)O)C(=O)O,outcome,[7],inactive
same,outcome,[8],inactive
same,outcome,[9],inactive
OC[C@H]1O[C@@H](O[C@H]2[C@H](O)[C@@H](O)[C@H](O)O[C@@H]2CO)[C@H](O)[C@@H](O)[C@H]1O,outcome,[1],inactive
same,outcome,[2],inactive
same,outcome,[3],inactive
same,outcome,[6],inactive
COc1ccc2[nH]cc(CCNC(C)=O)c2c1,outcome,[1],inactive
same,outcome,[2],inactive
same,outcome,[3],inactive
CCC(C)COC(=O)CC(C)C (stereo not given),outcome,[1],inactive
same,outcome,[2],inactive
same,outcome,[3],inactive
c1ccc2scnc2c1,outcome,[1],inactive
same,outcome,[8],inactive
same,outcome,[9],inactive
same,outcome,[3],inactive
same,outcome,[10],inactive
c1ccc(OCCOc2ccccc2)cc1,outcome,[7],inactive
CC(C)(C)C1CCC(O)CC1 (stereo not given),outcome,[1],inactive
same,outcome,[2],inactive
same,outcome,[3],inactive
CCCCOCCOCCO,outcome,[7],inactive
same,outcome,[1],inactive
same,outcome,[3],inactive
same,outcome,[6],inactive
CC(CCO)CC(C)(C)C (stereo not given),outcome,[1],inactive
same,outcome,[2],inactive
same,outcome,[3],inactive
same,outcome,[6],inactive
CCCO[Si](OCCC)(OCCC)OCCC,outcome,[7],inactive
CC(=O)C1=C(C)[C@@H]2C[C@@]3(C1)[C@H](C)CC[C@H]3C2(C)C,AC50,[1],0.000204 µM (active)
same,outcome,[2],inactive
same,AC50,[3],0.000263 µM (active)
CC(=O)c1ccc2ccccc2c1,AC50,[1],74.9 µM (active)
same,outcome,[2],inactive
same,outcome,[3],inactive
C[C@]12CC[C@@H]3c4ccc(O)cc4CC[C@H]3[C@@H]1CC[C@@H]2O,outcome,[4],inactive
same,outcome,[5],inactive
same,outcome,[8],inactive
same,outcome,[9],inactive
same,AC50,[10],10 µM (active) and 13.5 µM (active)
